Assay results as given in publication PMC5540273 (PLoS ONE, 2017).
“And” between values parts separate entries of the source, which are not always exact repeats. Equal values may be shown once. Read-outs that look alike come from different tables or passages of the source.

How the values were obtained:
BUB1 = conditions: concentration: 1 μM, replicates: in singlicate, n = 1
CAMK1B = conditions: concentration: 1 μM, replicates: in singlicate, n = 1
CAMK1D = conditions: concentration: 1 μM, replicates: in singlicate, n = 1
CAMK1G = conditions: concentration: 1 μM, replicates: in singlicate; n = 1
CAMK1 = conditions: concentration: 1 μM, replicates: in singlicate, n = 1
CAMK2A = conditions: concentration: 1 μM, replicates: in singlicate; n = 1
CAMK2B = conditions: concentration: 1 μM, replicates: in singlicate; n = 1
CAMK2D = conditions: concentration: 1 μM, replicates: in singlicate, n = 1
CAMK2G = conditions: concentration: 1 μM, replicates: in singlicate, n = 1
CAMK4 = conditions: concentration: 1 μM, replicates: in singlicate; n = 1
CAMKK1 = conditions: concentration: 1 μM, replicates: in singlicate; n = 1
CAMKK2 = conditions: concentration: 1 μM, replicates: in singlicate, n = 1
CASK = conditions: concentration: 1 μM, replicates: in singlicate, n = 1
CDC2L1 = test system: T1, CDC2L1; conditions: concentration: 1 μM, replicates: in singlicate; n = 1
T1 construct: gene CDK11B

CDC2L2 = conditions: concentration: 1 μM, replicates: in singlicate, n = 1
CDC2L5 = test system: T2, CDC2L5; conditions: concentration: 1 μM, replicates: in singlicate, n = 1
T2 construct: gene CDK13

CDK11 = test system: T3, CDK11; conditions: concentration: 1 μM, replicates: in singlicate; n = 1
T3 construct: gene CDK19

CDK2 = conditions: concentration: 1 μM, replicates: in singlicate; n = 1
CDK3 = conditions: concentration: 1 μM, replicates: in singlicate; n = 1
CDK4-cyclinD1 = conditions: concentration: 1 μM, replicates: in singlicate, n = 1
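Note: KINOMEscan kinase panel screen.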

Cc1ccc(C(=O)NCC(N)=O)cc1-n1c(C)cc(OCc2ccc(F)cc2F)c(Br)c1=O
%Inh (BUB1): 0%
%Inh (CAMK1B): 10%
%Inh (CAMK1D): 36%
%Inh (CAMK1G): 0%
%Inh (CAMK1): 44%
%Inh (CAMK2A): 9%
%Inh (CAMK2B): 1%
%Inh (CAMK2D): 0%
%Inh (CAMK2G): 0%
%Inh (CAMK4): 26%
%Inh (CAMKK1): 3%
%Inh (CAMKK2): 0%
%Inh (CASK): 0%
%Inh (CDC2L1): 7%
%Inh (CDC2L2): 20%
%Inh (CDC2L5): 0%
%Inh (CDK11): 0%
%Inh (CDK2): 0%
%Inh (CDK3): 0%
%Inh (CDK4-cyclinD1): 0%

CCc1nc(-c2cccc(C)c2)c(-c2ccnc(NCc3ccccc3)c2)s1
%Inh (BUB1): 18%
%Inh (CAMK1B): 0%
%Inh (CAMK1D): 6%
%Inh (CAMK1G): 9%
%Inh (CAMK1): 40%
%Inh (CAMK2A): 11%
%Inh (CAMK2B): 0%
%Inh (CAMK2D): 0%
%Inh (CAMK2G): 10%
%Inh (CAMK4): 0%
%Inh (CAMKK1): 3%
%Inh (CAMKK2): 12%
%Inh (CASK): 16%
%Inh (CDC2L1): 0%
%Inh (CDC2L2): 5%
%Inh (CDC2L5): 11%
%Inh (CDK11): 0%
%Inh (CDK2): 0%
%Inh (CDK3): 9%
%Inh (CDK4-cyclinD1): 0%

CSc1ccc(-c2cc3ncnc(SCC(=O)O)c3s2)cc1
%Inh (BUB1): 24%
%Inh (CAMK1B): 0%
%Inh (CAMK1D): 0%
%Inh (CAMK1G): 0%
%Inh (CAMK1): 0%
%Inh (CAMK2A): 0%
%Inh (CAMK2B): 0%
%Inh (CAMK2D): 0%
%Inh (CAMK2G): 0%
%Inh (CAMK4): 3%
%Inh (CAMKK1): 44%
%Inh (CAMKK2): 45%
%Inh (CASK): 0%
%Inh (CDC2L1): 7%
%Inh (CDC2L2): 0%
%Inh (CDC2L5): 0%
%Inh (CDK11): 0%
%Inh (CDK2): 0%
%Inh (CDK3): 40%
%Inh (CDK4-cyclinD1): 0%

CN1c2ccc(CNc3ccc(F)cc3)cc2-c2c(cnn2C)S1(=O)=O
%Inh (BUB1): 0%
%Inh (CAMK1B): 0%
%Inh (CAMK1D): 50%
%Inh (CAMK1G): 0%
%Inh (CAMK1): 63%
%Inh (CAMK2A): 0%
%Inh (CAMK2B): 1%
%Inh (CAMK2D): 4%
%Inh (CAMK2G): 0%
%Inh (CAMK4): 0%
%Inh (CAMKK1): 0%
%Inh (CAMKK2): 0%
%Inh (CASK): 22%
%Inh (CDC2L1): 0%
%Inh (CDC2L2): 0%
%Inh (CDC2L5): 15%
%Inh (CDK11): 0%
%Inh (CDK2): 0%
%Inh (CDK3): 0%
%Inh (CDK4-cyclinD1): 13%

Cc1cccc(-c2nc(-c3ccc(S(C)(=O)=O)cc3)sc2-c2ccncc2)c1
%Inh (BUB1): 25%
%Inh (CAMK1B): 0%
%Inh (CAMK1D): 15%
%Inh (CAMK1G): 9%
%Inh (CAMK1): 5%
%Inh (CAMK2A): 0%
%Inh (CAMK2B): 0%
%Inh (CAMK2D): 4%
%Inh (CAMK2G): 5%
%Inh (CAMK4): 0%
%Inh (CAMKK1): 4%
%Inh (CAMKK2): 5%
%Inh (CASK): 0%
%Inh (CDC2L1): 0%
%Inh (CDC2L2): 0%
%Inh (CDC2L5): 9%
%Inh (CDK11): 0%
%Inh (CDK2): 14%
%Inh (CDK3): 3%
%Inh (CDK4-cyclinD1): 0%

CC(C)(CN)c1nc(-c2ccc(Cl)c(O)c2)c(-c2ccncc2)[nH]1.O=C(O)C(F)(F)F [SB-477794]
%Inh (BUB1; 1 µM): 100% and 98.2%
%Inh (CAMK1B; 1 µM): 24% and 3%
%Inh (CAMK1D; 1 µM): 10% and 9%
%Inh (CAMK1G): 0%
%Inh (CAMK1; 1 µM): 19% and 13%
%Inh (CAMK2A): 0%
%Inh (CAMK2B): 0%
%Inh (CAMK2D; 1 µM): 11% and 0%
%Inh (CAMK2G; 1 µM): 0% and 17%
%Inh (CAMK4): 0%
%Inh (CAMKK1): 0%
%Inh (CAMKK2; 1 µM): 0% and 4%
%Inh (CASK; 1 µM): 18% and 0%
%Inh (CDC2L1): 0%
%Inh (CDC2L2; 1 µM): 31% and 2%
%Inh (CDC2L5; 1 µM): 0% and 30%
%Inh (CDK11): 0%
%Inh (CDK2): 0%
%Inh (CDK3): 7%
%Inh (CDK4-cyclinD1; 1 µM): 25% and 64%

[2H]C([2H])(c1cccc(C(F)(F)F)c1C)n1ccn2c(=O)nc(N3CCOCC3)cc12 [GSK2336394]
%Inh (BUB1): 52%
%Inh (CAMK1B): 26%
%Inh (CAMK1D): 0%
%Inh (CAMK1G): 0%
%Inh (CAMK1): 0%
%Inh (CAMK2A): 0%
%Inh (CAMK2B): 0%
%Inh (CAMK2D): 7%
%Inh (CAMK2G): 3%
%Inh (CAMK4): 16%
%Inh (CAMKK1): 0%
%Inh (CAMKK2): 0%
%Inh (CASK): 8%
%Inh (CDC2L1): 0%
%Inh (CDC2L2): 17%
%Inh (CDC2L5): 0%
%Inh (CDK11): 5%
%Inh (CDK2): 0%
%Inh (CDK3): 1%
%Inh (CDK4-cyclinD1): 0%

Cc1nnc(-c2ccc3occ(-c4ccc(C(C)O)cc4)c3c2)o1 (centres unmarked)
%Inh (BUB1): 9%
%Inh (CAMK1B): 0%
%Inh (CAMK1D): 0%
%Inh (CAMK1G): 0%
%Inh (CAMK1): 12%
%Inh (CAMK2A): 3%
%Inh (CAMK2B): 0%
%Inh (CAMK2D): 6%
%Inh (CAMK2G): 11%
%Inh (CAMK4): 0%
%Inh (CAMKK1): 12%
%Inh (CAMKK2): 14%
%Inh (CASK): 4%
%Inh (CDC2L1): 1%
%Inh (CDC2L2): 4%
%Inh (CDC2L5): 22%
%Inh (CDK11): 0%
%Inh (CDK2): 5%
%Inh (CDK3): 4%
%Inh (CDK4-cyclinD1): 0%

O=C(c1ccc(-c2cc(-c3c[nH]nc3-c3ccccn3)ccn2)cc1)N1CCOCC1 [GW812171]
%Inh (BUB1): 20%
%Inh (CAMK1B): 0%
%Inh (CAMK1D): 21%
%Inh (CAMK1G): 0%
%Inh (CAMK1): 14%
%Inh (CAMK2A): 0%
%Inh (CAMK2B): 0%
%Inh (CAMK2D): 0%
%Inh (CAMK2G): 0%
%Inh (CAMK4): 0%
%Inh (CAMKK1): 0%
%Inh (CAMKK2): 0%
%Inh (CASK): 4%
%Inh (CDC2L1): 0%
%Inh (CDC2L2): 2%
%Inh (CDC2L5): 11%
%Inh (CDK11): 0%
%Inh (CDK2): 0%
%Inh (CDK3): 0%
%Inh (CDK4-cyclinD1): 0%

Fc1ccc(-c2ncn(CCCN3CCOCC3)c2-c2ccccn2)cc1 [SB-211742]
%Inh (BUB1): 0%
%Inh (CAMK1B): 0%
%Inh (CAMK1D): 0%
%Inh (CAMK1G): 0%
%Inh (CAMK1): 0%
%Inh (CAMK2A): 6%
%Inh (CAMK2B): 10%
%Inh (CAMK2D): 0%
%Inh (CAMK2G): 11%
%Inh (CAMK4): 20%
%Inh (CAMKK1): 16%
%Inh (CAMKK2): 19%
%Inh (CASK): 0%
%Inh (CDC2L1): 1%
%Inh (CDC2L2): 0%
%Inh (CDC2L5): 21%
%Inh (CDK11): 0%
%Inh (CDK2): 0%
%Inh (CDK3): 43%
%Inh (CDK4-cyclinD1): 22%
